# PPARg SRC2 recr: PPARgamma-driven SRC-2 recruitment agonism; AID 1032; PPARgamma LBD-SRC-2 recruitment, biochemical; activation, % at 8 µM; actives 0.34% (n = 200,000);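 further: 0% = vehicle and 100% = reference agonist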
# SRC1 TRFRET art: TR-FRET artefact, counter-screen to PPARgamma/SRC-1 agonist assay; TR-FRET detection artefact counter-screen, emission ratio; active compounds read high; TR-FRET ratio at 8 µM; actives 0.34% (n = 99,000); AID 1051; in the data active means TR-FRET ratio above about 2300
# SRC2 TRFRET art: TR-FRET artefact, counter-screen to PPARgamma/SRC-2 agonist assay; actives 0.4% (n = 200,000); TR-FRET ratio at 8 µM; active compounds read high; in the data active means TR-FRET ratio above about 2000
# PPARg SRC-3 ag: promotes SRC-3 coactivator recruitment by human PPARgamma | P37231 | biochemical PPARgamma/SRC-3 coactivator recruitment assay | activation, % at 8 µM | actives 0.26% (n = 200,000); in the data active means activation above about 23%;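 further: 0% = DMSO and 100% = reference agonist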
# SRC3 TRFRET art: TR-FRET artefact, counter-screen to PPARgamma/SRC-3 agonist assay; PPARgamma/SRC-3 format; active compounds read high; TR-FRET ratio at 8 µM; actives 0.39% (n = 99,000); AID 1048; in the data active means TR-FRET ratio above about 2000
# PPARg SRC-1 ag: promotes SRC-1 coactivator recruitment by human PPARgamma; P37231; PPARgamma-SRC-1 coactivator recruitment biochemical assay; activation, % at 8 µM; actives 0.41% (n = 200,000); in the data active means activation above about 19%;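 further: 0% = DMSO and 100% = reference agonist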
# PPARg SRC2 conf: confirmation of agonists of SRC-2 recruitment by human PPARgamma; biochemical SRC-2 recruitment by PPARgamma; shares compounds with PPARg SRC-3 ag; activation, % at 8 µM; actives 52% (n = 790);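 further: 0% = vehicle alone and 100% = reference agonist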
# PPARg SRC1 ag: human PPARgamma SRC-1 recruitment agonism, confirmation | shares compounds with PPARg SRC-3 ag | activation, % at 8 µM | actives 43% (n = 790) | AID 1300 | PPARgamma–SRC-1 coactivator recruitment biochemical assay; in the data active means activation above about 20%;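 further: 0% = vehicle wells and 100% = reference agonist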
# PPARg SRC3 conf: human PPARgamma SRC-3 recruitment agonism, confirmation; shares compounds with PPARg SRC-3 ag; biochemical PPARgamma-SRC-3 coactivator recruitment, agonist mode; activation, % at 8 µM; actives 29% (n = 790); AID 1301; in the data active means activation above about 24%;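 further: 0% = vehicle wells and 100% = reference agonist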
# An asterisk follows results filed as active; x = no result shown. Shown are actives, neighbours in structure and some others; about 0.84% of the full set was active somewhere. Unless noted, no stated cut-off is given here; in the data, active means activation above about 22%; inactive means the rest.
SMILES,PPARg SRC2 recr,SRC1 TRFRET art,SRC2 TRFRET art,PPARg SRC-3 ag,SRC3 TRFRET art,PPARg SRC-1 ag,PPARg SRC2 conf,PPARg SRC1 ag,PPARg SRC3 conf
CCn1c(=S)ccc2ccc(OC)cc21,39*,x,2084*,40*,x,21*,9,4,6
CCN1CCCC1CNC(=O)CSc1cc(=O)n(C)c2cc(Cl)ccc12 (stereo unspecified),52*,x,2477*,57*,x,50*,39*,28*,27*
Cc1csc(Sc2ccc([N+](=O)[O-])cc2C(=O)OCC(=O)NC(=O)NC(C)(C)C)n1,4,x,1606,-9,x,1,x,x,x
COc1ccc(C2CC(c3cccs3)=NN2C(=O)COC(=O)C2CCCCC2)cc1OC (stereo unspecified),9,2074,1638,6,1612,3,x,x,x
O=C(CCN1CCc2ccccc2C1)Nc1ccccc1,7,x,1564,0,x,5,x,x,x
O=C(CN1C(=O)c2ccccc2C1=O)Nc1ccc(-c2nc3ccccc3o2)cc1,15,x,1612,13,x,-1,x,x,x
CCn1c(=O)cc(SCC(=O)NCc2ccccn2)c2ccccc21,26*,x,1908,18,x,20*,27*,17,18
COc1ccc(CC(=O)NC2CC(C)(C)NC(C)(C)C2)cc1,0,x,1308,9,x,-7,x,x,x
CC(=O)c1sc(Nc2ccc(C)cc2)nc1C,9,2030,1619,2,1514,6,x,x,x
CCCN1CCC(NC(=S)Nc2cccc(Cl)c2Cl)CC1,3,1924,1529,1,1374,0,x,x,x
Cc1ccc(/C([O-])=C(/C(=S)NCc2ccc3c(c2)OCO3)[n+]2ccc(N(C)C)cc2)c(C)c1,7,1943,1628,5,1707,7,x,x,x
Cc1cc(C)n2ncc(S(=O)(=O)c3ccccc3)c2n1,-7,1949,1579,3,1597,1,x,x,x
CCOc1cccc(C(=O)Nc2nnc(-c3ccco3)s2)c1,17,x,1945,17,x,22*,20,17,15
O=C(Nc1ccccc1F)c1ccc(-n2cncn2)nc1,23*,x,1617,10,x,1,6,5,3
N#CC(=C=[N-])C1=C(C#N)C(c2ccccc2F)C([n+]2ccccc2)C(O)(C2CC2)N1 (stereo unspecified),75*,x,3792*,71*,x,32*,12,9,10
CCO[C@H]1OC(C(=O)N2CCN(C)CC2)=C[C@@H](C2CC2)[C@@H]1CCCO,-3,1511,1562,-2,1605,1,x,x,x
c1ccc(-c2nnsc2-c2ncc[nH]2)cc1,2,1803,1496,1,1443,-5,x,x,x
Cc1ccc2[nH]c3c(=S)nc[nH]c3c2c1,38*,2302,2733*,22,2834*,23*,14,5,10
Cc1ccc(-n2c(O)c(C=Nc3ccccc3-c3n[nH]c(=S)[nH]c3=O)c3ccccc3c2=O)cc1C,24*,2325*,2174*,23*,2203*,24*,44*,33*,28*
CCn1c(CNC(=O)Cc2ccc(OC)cc2)nnc1SCCOc1ccccc1,-2,x,1574,1,x,3,x,x,x
O=C(O)CNC(=O)c1ccccc1Br,2,1622,1557,-1,1414,-9,x,x,x
O=C(C1=C(O)C(=O)N(CCCN2CCOCC2)C1c1ccccn1)c1cc2ccccc2o1 (stereo unspecified),25*,x,1804,35*,x,21*,17,12,9
Clc1ccc(-c2nnc3sc(-c4ccc(Br)o4)nn23)c(Cl)c1,23*,x,1760,21,x,6,15,10,10
Cc1cs/c(=N/C(=S)Nc2ccccc2)n1C,6,1756,1497,5,1745,4,x,x,x
c1ccc2nc(-c3ccc(N4CCOCC4)cc3)ccc2c1,6,x,1544,71*,x,51*,8,7,6
SMILES,PPARg SRC2 recr,SRC1 TRFRET art,SRC2 TRFRET art,PPARg SRC-3 ag,SRC3 TRFRET art,PPARg SRC-1 ag,PPARg SRC2 conf,PPARg SRC1 ag,PPARg SRC3 conf
Cc1nc(CN2CCCCC2)cc(=O)[nH]1,9,2110,1746,4,1761,18,x,x,x
CCOc1cccc(C2C(C(=O)c3ccc(C)o3)=C(O)C(=O)N2Cc2ccncc2)c1 (stereo unspecified),7,x,1504,5,x,13,x,x,x
COc1ccc(O)c(/C=N/Nc2nc3ccccc3[nH]2)c1,26*,2218,1754,21,1959,7,8,8,9
Cc1ccc(NC(=O)CCn2c(=S)oc3ccccc32)cc1,12,2071,1795,7,1728,22*,3,-1,1
CCOc1ccc(/C(O)=C2\C(=O)C(=O)N(c3cc(C)on3)C2c2ccccc2OC)cc1 (stereo unspecified),34*,x,2300*,42*,x,27*,36*,31*,22
O=C(Sc1nnc(-c2ccccc2)o1)N1c2ccccc2Sc2ccccc21,31*,x,1691,25,x,16,48*,34*,33*
Cc1cccc(N(CC(=O)N2CCOCC2)S(C)(=O)=O)c1C,13,x,1639,16,x,13,x,x,x
CCN(CC)c1ccc(NC(=O)c2cnn(CC)c2)cc1,22*,x,1842,27*,x,12,-2,-4,0
Cc1cc(C(=O)N2CCN(Cc3ccccc3)CC2)on1,13,x,1520,6,x,-1,x,x,x
O=S(=O)(NCC1CCCO1)c1ccc(S(=O)(=O)N(Cc2ccc(F)cc2)Cc2ccco2)cc1 (stereo unspecified),20,2007,1646,7,1544,4,x,x,x
O=[N+]([O-])c1ccc(COc2cccc(CNc3ccc(F)cc3)c2)cc1,-3,1914,1394,-4,1639,-2,x,x,x
COc1cc(N=Nc2c(C)n(C)n(-c3ccccc3)c2=O)ccc1N,22,1943,1662,11,1714,28*,2,2,3
O=C(Nc1c(C(=O)Nc2cccc3ccccc23)cnn1-c1ccccc1)c1ccco1,8,x,1664,-9,x,2,x,x,x
Cc1nc(NC(N)=S)sc1C(=O)Nc1ccccc1,18,x,1621,27*,x,14,5,5,5
O=C(C1=C(O)C(=O)N(CCc2ccccc2)C1c1ccncc1)c1cc2ccccc2o1 (stereo unspecified),25*,2514*,2092*,10,2106*,21*,26*,18,18
CCOc1ccccc1-c1n[nH]c(=S)o1,39*,x,2292*,50*,x,28*,43*,30*,28*
CCn1c(=O)cc(SCC(=O)NCC2CCCO2)c2ccccc21 (stereo unspecified),50*,x,2825*,66*,x,31*,35*,21*,23
Cc1ccc(CNC(=O)CSc2c3c(nc4cc(Cl)ccc24)CCCC3)o1,28*,x,1917,25,x,12,27*,18,19
